Active and inactive are the calls of the source. How the source made its calls: active means hit-call score of the fitted dose curve at least 0.9, where 1 is the maximum; inactive means score below 0.9.
Key:
[1] = APR_HepG2_NuclearSize_72hr: Apredica 72-hour HepG2 Assay for Nuclear Size (AID 2282925); details: high-content imaging, actives raise or lower the signal
Method in brief: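 HepG2 cells were exposed to compounds at ten concentrations from 0.39 to 200 uM (duplicate, 0.5% DMSO final) for 72 hr. After fixation in 3.7% formaldehyde, nuclei were stained with Hoechst 33342 (2 ug/mL) and imaged at 20x.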

[2] = ATG_CRE_CIS: Attagene CIS-FACTORIAL HepG2 Assay for human cAMP Responsive Element (CRE) binding protein 3 (AID 2282926); details: HepG2 CRE cis-reporter, Attagene multiplexed mRNA; actives raise or lower the signal
Method in brief: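 HepG2 cells transiently transfected with cis-element-driven multiple reporter transcription units; CRE reporter mRNA measured 24 h after dosing by RT-PCR, 6-FAM labelling, HpaI digestion and capillary electrophoresis. Bidirectional fit versus DMSO baseline.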

[3] = molecular target: CCAAT/enhancer-binding protein beta (Homo sapiens) (UniProt P17676); assay: ATG_C_EBP_CIS: Attagene CIS-FACTORIAL HepG2 Assay for human CCAAT/Enhancer Binding Protein (C/EBP) beta (AID 2282927); details: HepG2 Attagene cis-factorial transcription factor reporter; actives raise or lower the signal
Method in brief: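 Following a 24 h incubation with test chemical, transfected HepG2 cells yielded RNA whose reporter transcripts were quantified by RT-PCR and fluorescent capillary electrophoresis, with DMSO serving as baseline for bidirectional fitting.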

[4] = ATG_CMV_CIS: Attagene CIS-FACTORIAL HepG2 Assay for human CMV (Internal Marker) (AID 2282928); details: HepG2 CMV promoter reporter, transcription factor profiling; actives raise or lower the signal;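 further: endpoint acts as a background internal control marker rather than a target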
Method in brief: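 After transient transfection of HepG2 with reporter transcription units driven by cis-regulatory promoters, cells receive test chemical for 24 h. Labeled reporter amplicons, digested with HpaI, are sized and quantified by capillary electrophoresis against DMSO.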

[5] = ATG_DR4_LXR_CIS: Attagene CIS-FACTORIAL HepG2 Assay for human Liver X Receptor (LXR), DR4 submotif (AID 2282929); details: HepG2 Attagene DR4 cis-reporter, mRNA transcription; actives raise or lower the signal
Method in brief: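 Transiently transfected HepG2 liver cells; cis-regulated reporters; 24 h dosing. RT-PCR plus CE read-out of reporter mRNA. DMSO baseline, bidirectional curve fitting.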

[6] = molecular target: Aryl hydrocarbon receptor (Homo sapiens) (UniProt P35869); assay: ATG_Ahr_CIS: Attagene CIS-FACTORIAL HepG2 Assay for human Aryl Hydrocarbon Receptor (Ahr) (AID 2282930); details: HepG2 AhR cis-factorial reporter transcription; actives raise or lower the signal
Method in brief: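 Values derive from bidirectional fitting against DMSO negative control. Underlying signal: cis-element reporter mRNA in transiently transfected HepG2, harvested 24 h post-dose and measured by RT-PCR plus capillary electrophoresis.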

[7] = ATG_AP_1_CIS: Attagene CIS-FACTORIAL HepG2 Assay for human Activator Protein 1 (AP-1) (AID 2282931); details: HepG2 Attagene cis-factorial AP-1 reporter mRNA; actives raise or lower the signal
Method in brief: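 We transfected HepG2 cells transiently with a set of cis-regulated reporter transcription units, dosed them for 24 h, and quantified reporter mRNA via RT-PCR and capillary electrophoresis, scoring gain or loss of signal relative to DMSO.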

[8] = ATG_AP_2_CIS: Attagene CIS-FACTORIAL HepG2 Assay for human Activator Protein 2 (AP-2) (AID 2282932); details: HepG2 AP-2 cis-reporter, Attagene transcription factor profiling; actives raise or lower the signal
Method in brief: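 Bidirectional curve fitting against DMSO was applied to reporter mRNA signals from HepG2 cells 24 h after dosing. Cis-promoter reporter units, transiently transfected, were read by RT-PCR plus capillary electrophoresis.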

[9] = ATG_BRE_CIS: Attagene CIS-FACTORIAL HepG2 Assay for human Bone Morphogenetic Protein (BMP) Response Element (BRE) (AID 2282933); details: HepG2 BMP response element reporter, Attagene transcription factor profiling; actives raise or lower the signal
Method in brief: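 Endogenous transcription factor activity read in transiently transfected HepG2 cells after 24 h chemical exposure. Bidirectional curve fitting against DMSO; readout is reporter transcript level by RT-PCR with capillary electrophoresis of labelled products.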

[10] = molecular target: Retinoic acid receptor alpha (Homo sapiens) (UniProt P10276); assay: ATG_DR5_RAR_CIS: Attagene CIS-FACTORIAL HepG2 Assay for human Retinoic Acid Receptor Alpha (RARE), DR5 submotif (AID 2282934); details: HepG2 Attagene cis-factorial RARE DR5 reporter, mRNA; actives raise or lower the signal;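 on AC50: reporter responds to endogenous RAR alpha beta and gamma in HepG2 not RARA alone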
Method in brief: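 Endpoint fitted in both directions relative to DMSO as negative control. It reflects DR5 cis-element reporter mRNA induction in transiently transfected HepG2 cells, measured 24 h after dosing through RT-PCR and fluorescent capillary electrophoresis.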

[11] = molecular target: Transcription factor E2F1 (Homo sapiens) (UniProt Q01094); assay: ATG_E2F_CIS: Attagene CIS-FACTORIAL HepG2 Assay for human E2F Transcription Factor 1 (AID 2282935); details: HepG2 Attagene cis-reporter, E2F reporter RNA transcripts; actives raise or lower the signal
Method in brief: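 Multiplexed cis-reporter assay: HepG2, transient transfection, 24 h dosing, mRNA quantitation by labeled RT-PCR and CE.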

[12] = ATG_E_Box_CIS: Attagene CIS-FACTORIAL HepG2 Assay for human Enhancer Box (E-box) (AID 2282936); details: HepG2 E-box cis-reporter transcription, actives raise or lower the signal
Method in brief: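 Multiplexed CIS reporter system in transiently transfected HepG2 cells measures native transcription factor activity. Reporter RNA after 24 h exposure is profiled by RT-PCR-capillary electrophoresis.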

[13] = ATG_M_61_CIS: Attagene CIS-FACTORIAL HepG2 Assay for M61 Transcription Factor (Internal Marker) (AID 2282937); details: HepG2 Attagene CIS-FACTORIAL M61 internal marker reporter; actives raise or lower the signal
Method in brief: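 Multiplexed reporter mRNA assay, HepG2 human hepatoma cells, 24 h treatment. Signal: FAM-labelled, HpaI-digested RT-PCR fragments by CE. Fit: bidirectional, baseline DMSO.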

[14] = ATG_EGR_CIS: Attagene CIS-FACTORIAL HepG2 Assay for human Early Growth Response 1 (EGR1) (AID 2282938); details: HepG2 Attagene CIS-FACTORIAL EGR reporter mRNA; actives raise or lower the signal
Method in brief: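 Multiplexed cis-reporter system in human hepatoma HepG2 cells, transiently transfected. Cells are dosed for 24 h; reporter transcripts are amplified, fluorescently tagged and sized by capillary electrophoresis, with DMSO as negative control.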

[15] = ATG_M_19_CIS: Attagene CIS-FACTORIAL HepG2 Assay for M19 Transcription Factor (Internal Marker) (AID 2282939); details: HepG2 Attagene CIS-FACTORIAL M19 internal marker reporter; actives raise or lower the signal
Method in brief: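 Internal marker readout, fitted in both directions against DMSO, from HepG2 cells carrying transfected cis-element reporter constructs; RT-PCR and capillary electrophoresis of reporter mRNA after 24 h exposure.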

[16] = ATG_ERE_CIS: Attagene CIS-FACTORIAL HepG2 Assay for Estrogen Response Element (ERE) (AID 2282940); details: HepG2 ERE cis-reporter, Attagene RNA transcript; actives raise or lower the signal
Method in brief: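 After 24 h compound treatment, RNA from transfected HepG2 cells was reverse-transcribed, reporter cDNA PCR-amplified, FAM-labelled, HpaI-cut and resolved by capillary electrophoresis. ERE-driven cis reporter transcripts reflect endogenous factors; gain or loss scored against DMSO.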

[17] = ATG_Ets_CIS: Attagene CIS-FACTORIAL HepG2 Assay for human Erythroblast Transformation Specific (ETS) (AID 2282941); details: HepG2 ETS cis-reporter transcription, actives raise or lower the signal
Method in brief: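 Human HepG2 hepatoma cells were transiently transfected with promoter-driven reporter constructs and treated for 24 hours. Reporter transcripts were quantified by RT-PCR with fluorescent primer extension; bidirectional curve fitting used DMSO as reference.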

[18] = molecular target: Hepatocyte nuclear factor 3-beta (Homo sapiens) (UniProt Q9Y261); assay: ATG_FoxA2_CIS: Attagene CIS-FACTORIAL HepG2 Assay for human Forkhead box A2 (FOXA2) (AID 2282942); details: HepG2 cis-reporter transcription factor activity, 24 h; actives raise or lower the signal
Method in brief: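 Multiplexed cis-element reporter assay in transiently transfected HepG2. Twenty-four hours post-dosing, RNA was reverse-transcribed, amplified, FAM-labelled, HpaI-digested and separated by CE. Activity gain or loss relative to DMSO.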

[19] = ATG_FoxO_CIS: Attagene CIS-FACTORIAL HepG2 Assay for human Forkhead box O (FoxO) (AID 2282943); details: HepG2 Attagene cis-reporter, FoxO element, mRNA; actives raise or lower the signal
Method in brief: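 Values reflect reporter mRNA induction or loss in HepG2 cells 24 h post-dosing, fitted bidirectionally with DMSO as negative control and baseline. Detection used RT-PCR and fluorescence capillary electrophoresis.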

[20] = ATG_GATA_CIS: Attagene CIS-FACTORIAL HepG2 Assay for human GATA Binding Protein (AID 2282944); details: HepG2 GATA cis-element reporter, Attagene multiplex mRNA; actives raise or lower the signal
Method in brief: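 Reporter transcripts from a GATA cis-regulated unit, among multiplexed reporters in transfected HepG2 cells, were measured by RT-PCR with capillary electrophoresis after 24 h dosing. Induction or loss scored relative to DMSO.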

Measured: AC50

Sequence of CCAAT/enhancer-binding protein beta (Homo sapiens) (P17676 whole entry, looked up): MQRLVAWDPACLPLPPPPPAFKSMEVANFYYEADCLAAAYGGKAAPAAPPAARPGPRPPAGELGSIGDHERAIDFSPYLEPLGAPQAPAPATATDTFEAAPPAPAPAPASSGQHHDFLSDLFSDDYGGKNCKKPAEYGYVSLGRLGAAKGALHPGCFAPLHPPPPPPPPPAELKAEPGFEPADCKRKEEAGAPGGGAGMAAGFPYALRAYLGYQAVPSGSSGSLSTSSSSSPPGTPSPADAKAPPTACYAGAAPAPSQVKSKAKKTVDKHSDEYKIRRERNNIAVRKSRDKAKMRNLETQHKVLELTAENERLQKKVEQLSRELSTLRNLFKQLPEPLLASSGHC
Sequence of Transcription factor E2F1 (Homo sapiens) (Q01094 whole entry, looked up): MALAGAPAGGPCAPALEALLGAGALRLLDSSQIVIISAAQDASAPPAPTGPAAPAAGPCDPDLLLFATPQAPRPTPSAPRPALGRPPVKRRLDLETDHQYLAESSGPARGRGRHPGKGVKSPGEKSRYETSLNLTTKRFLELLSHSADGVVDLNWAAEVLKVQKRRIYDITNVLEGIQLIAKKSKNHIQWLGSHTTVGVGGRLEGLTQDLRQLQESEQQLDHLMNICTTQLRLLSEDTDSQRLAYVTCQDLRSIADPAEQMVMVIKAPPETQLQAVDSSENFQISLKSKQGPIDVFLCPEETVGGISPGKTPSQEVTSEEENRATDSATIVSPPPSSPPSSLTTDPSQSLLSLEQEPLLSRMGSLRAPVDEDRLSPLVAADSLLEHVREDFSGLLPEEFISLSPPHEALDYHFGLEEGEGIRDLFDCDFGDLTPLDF
Sequence of Hepatocyte nuclear factor 3-beta (Homo sapiens) (Q9Y261 whole entry, looked up): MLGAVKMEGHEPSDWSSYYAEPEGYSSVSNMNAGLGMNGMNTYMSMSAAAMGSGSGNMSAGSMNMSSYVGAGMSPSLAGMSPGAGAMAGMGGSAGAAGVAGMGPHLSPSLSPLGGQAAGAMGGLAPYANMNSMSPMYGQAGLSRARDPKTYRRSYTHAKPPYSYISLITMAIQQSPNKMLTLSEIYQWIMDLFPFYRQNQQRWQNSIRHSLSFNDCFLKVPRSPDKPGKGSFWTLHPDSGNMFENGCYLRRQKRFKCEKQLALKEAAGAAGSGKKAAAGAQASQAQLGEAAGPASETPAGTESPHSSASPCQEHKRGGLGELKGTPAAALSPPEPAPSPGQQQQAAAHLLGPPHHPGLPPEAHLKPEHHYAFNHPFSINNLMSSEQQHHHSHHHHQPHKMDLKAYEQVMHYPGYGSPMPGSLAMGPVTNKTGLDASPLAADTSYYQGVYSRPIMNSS
Sequence of Retinoic acid receptor alpha (Homo sapiens) (P10276 whole entry, looked up): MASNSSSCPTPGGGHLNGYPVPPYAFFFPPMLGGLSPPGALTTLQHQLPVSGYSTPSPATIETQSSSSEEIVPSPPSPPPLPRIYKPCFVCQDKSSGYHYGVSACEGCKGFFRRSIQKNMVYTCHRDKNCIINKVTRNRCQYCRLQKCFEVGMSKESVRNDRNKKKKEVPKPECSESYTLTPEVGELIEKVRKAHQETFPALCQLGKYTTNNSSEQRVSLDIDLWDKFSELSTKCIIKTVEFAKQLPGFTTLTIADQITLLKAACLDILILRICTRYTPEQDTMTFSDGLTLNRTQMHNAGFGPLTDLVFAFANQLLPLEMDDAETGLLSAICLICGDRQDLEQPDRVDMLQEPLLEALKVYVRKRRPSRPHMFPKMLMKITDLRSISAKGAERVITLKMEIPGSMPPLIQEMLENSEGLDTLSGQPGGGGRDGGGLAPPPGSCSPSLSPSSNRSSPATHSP
Sequence of Aryl hydrocarbon receptor (Homo sapiens) (P35869 whole entry, looked up): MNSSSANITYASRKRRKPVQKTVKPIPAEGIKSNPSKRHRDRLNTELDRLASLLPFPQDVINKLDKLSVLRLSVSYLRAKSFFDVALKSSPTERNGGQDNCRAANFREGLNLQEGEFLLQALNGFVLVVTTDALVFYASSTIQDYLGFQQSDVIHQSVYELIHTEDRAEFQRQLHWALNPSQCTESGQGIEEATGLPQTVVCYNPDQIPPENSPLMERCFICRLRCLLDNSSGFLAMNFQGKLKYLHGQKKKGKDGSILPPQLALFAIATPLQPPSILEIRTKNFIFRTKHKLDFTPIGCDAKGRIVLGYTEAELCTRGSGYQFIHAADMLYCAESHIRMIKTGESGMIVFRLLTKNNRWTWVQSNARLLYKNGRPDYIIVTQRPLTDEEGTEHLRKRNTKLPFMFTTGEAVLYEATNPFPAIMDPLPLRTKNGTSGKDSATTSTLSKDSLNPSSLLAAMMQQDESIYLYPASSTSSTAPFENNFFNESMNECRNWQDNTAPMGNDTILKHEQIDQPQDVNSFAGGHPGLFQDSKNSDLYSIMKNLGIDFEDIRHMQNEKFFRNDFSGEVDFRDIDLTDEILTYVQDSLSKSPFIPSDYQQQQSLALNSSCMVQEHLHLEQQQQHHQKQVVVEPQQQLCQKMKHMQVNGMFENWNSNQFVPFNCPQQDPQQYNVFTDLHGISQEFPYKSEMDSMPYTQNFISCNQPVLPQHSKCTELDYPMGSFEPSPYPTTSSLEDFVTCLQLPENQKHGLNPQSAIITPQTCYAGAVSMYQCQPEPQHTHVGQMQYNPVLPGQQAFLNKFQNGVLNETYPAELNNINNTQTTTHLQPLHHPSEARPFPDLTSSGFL

C1CCC(SSC2CCCCC2)CC1
active: [4] 65.6 µM | [6] 66.3 µM | [7] 125 µM | [16] 56.7 µM
inactive: all other assays above

COc1cc(C=O)ccc1O
active: [6] 80.8 µM | [10] 31.1 µM
inactive: all other assays above

CCCCCCCCCCO
active: [2] 183 µM
inactive: all other assays above

— PubChem BioAssay (EPA / NIEHS)
